The panel holds about 83,000 compounds, 20% with a hit somewhere; the sample as a whole holds those more often.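 Compound tested at a single concentration for 48 hours in 96-well plates; a percent growth value below 10 was scored as active.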 Unmarked numbers belong to inactive results. Calls of active or inactive are those of the source.

Data on ten molecules can be found in PubChem BioAssay (NCI).

Test in all cases: NCI-60 one-dose screen, 48 h (100 = growth as untreated, 0 = no growth, -100 = all killed)
One assay deals with SR leukemia. As to conditions: 10 µM unless noted.
The next assay relates to OVCAR-5 ovarian. The following applies: 10 µM unless noted.
Another assay relates to OVCAR-4 ovarian. The following applies: 10 µM.
The next assay has as its system IGROV1 ovarian. As to conditions: 10 µM unless noted.
For a further assay, the system named is OVCAR-3 ovarian. The following applies: 10 µM unless noted.
A further assay deals with HS 578T breast. The following applies: 10 µM unless noted.
In the next assay the test system is NCI/ADR-RES ovarian. The following applies: 10 µM unless noted.
The next assay concerns T-47D breast. As to conditions: 10 µM unless noted.
A further assay deals with BT-549 breast. The following applies: 10 µM unless noted.
For the next assay, the system named is MDA-MB-435 melanoma. As to conditions: 10 µM unless noted.
The test system of another assay is SW-620 colon. As to conditions: 10 µM unless noted.
The next assay concerns MCF7 breast. The following applies: 10 µM unless noted.
A further assay concerns HCT-116 colon. The following applies: 10 µM unless noted.
A further assay deals with HCC-2998 colon. As to conditions: 10 µM unless noted.
The subject of a further assay is KM12 colon. As to conditions: 10 µM unless noted.
The next assay has as its system OVCAR-8 ovarian. As to conditions: 10 µM unless noted.
The next assay deals with SK-OV-3 ovarian. As to conditions: 10 µM unless noted.
In the next assay the test system is RPMI-8226 leukemia. As to conditions: 10 µM unless noted.

Consider `CC(C)(C)c1cc(C(=O)Nc2ccc(C(=O)NCCN)cc2)cc(C(C)(C)C)c1`, for which the growth with SR leukemia is -40.4% (active); in the assay with OVCAR-5 ovarian it was 49.3%; with OVCAR-4 ovarian it was 62.3%; in the assay on IGROV1 ovarian, 52.9%; in the assay with OVCAR-3 ovarian it was 54.6%; in the assay on HS 578T breast, 81.7%. Also, the growth with NCI/ADR-RES ovarian is 92.4%; in the assay on T-47D breast it was 27.3%; in the assay with BT-549 breast, 87.6%; in the assay on MDA-MB-435 melanoma, -49.5% (active); with SW-620 colon it was 1.34% (active); in the assay on MCF7 breast, 3.31% (active). In addition, the figures for the growth in the assay on HCT-116 colon, in the assay with HCC-2998 colon and in the assay on KM12 colon were 12.8%, 1.78% (active) and 12.9%, respectively.
In the case of `Cc1nc(Cl)c2c(n1)N(C)c1ccc(Cl)cc1C(C)C2` (centres undefined), the growth in the assay on OVCAR-8 ovarian is 95.9%; with OVCAR-5 ovarian, 101%; in the assay on OVCAR-4 ovarian, 83%; in the assay with SK-OV-3 ovarian, 86.3%; with IGROV1 ovarian, 92.7%; with OVCAR-3 ovarian, 98.7%. Besides, the growth in the assay on HS 578T breast was 42.5%; with NCI/ADR-RES ovarian it was 95.8%; in the assay on T-47D breast, 71%; in the assay with MDA-MB-435 melanoma, 85.9%; in the assay with SW-620 colon, 86.5%; in the assay with MCF7 breast it was 95.6%. In addition, the growth with HCT-116 colon is 80.1%; with HCC-2998 colon, 98.6%; in the assay with KM12 colon, 92.4%.
In the case of `COc1ccc(OC)c(NC=O)c1`, the growth with RPMI-8226 leukemia was 127%; in the assay with OVCAR-8 ovarian, 104%; in the assay on OVCAR-5 ovarian, 108%; with OVCAR-4 ovarian it was 103%; with SK-OV-3 ovarian, 110%; in the assay on HS 578T breast it was 106%. The growth in the assay on NCI/ADR-RES ovarian is 109%; with T-47D breast, 101%; with BT-549 breast it was 109%; in the assay with MDA-MB-435 melanoma it was 104%; with SW-620 colon it was 105%; with MCF7 breast, 96.4%. Besides, the growth is 101% in the assay on HCT-116 colon, 103% in the assay on HCC-2998 colon and 109% with KM12 colon.
As to `N#C/C(C(=O)c1ccccc1)=C1/C(=O)Nc2ccc(F)cc21`, the growth with RPMI-8226 leukemia is 104%; in the assay with OVCAR-8 ovarian, 101%; in the assay on OVCAR-5 ovarian, 106%; in the assay on SK-OV-3 ovarian, 84.5%; with IGROV1 ovarian, 97.4%; in the assay on OVCAR-3 ovarian it was 106%. For the same molecule, the growth was 98.6% in the assay with HS 578T breast; 80.5% in the assay with T-47D breast; 102% in the assay with BT-549 breast; 107% in the assay on MDA-MB-435 melanoma; 101% in the assay on SW-620 colon; 96.4% in the assay on MCF7 breast. Further, the growth with HCT-116 colon is 103%; in the assay on HCC-2998 colon it was 104%; in the assay on KM12 colon it was 109%.
For the molecule `CCOC(=O)COc1ccc2c(c1)O/C(=C\c1ccc(O)cc1)C2=O`, the growth was 119% in the assay on RPMI-8226 leukemia; 105% in the assay on OVCAR-8 ovarian; 108% in the assay on OVCAR-4 ovarian; 117% with SK-OV-3 ovarian; 106% in the assay on IGROV1 ovarian; 106% in the assay on OVCAR-3 ovarian. Moreover, the growth in the assay with NCI/ADR-RES ovarian is 108%; in the assay on T-47D breast, 99.9%; with BT-549 breast, 101%; in the assay with MDA-MB-435 melanoma, 102%; in the assay on SW-620 colon, 104%; with MCF7 breast it was 105%. Moreover, the growth in the assay with HCT-116 colon was 105%; in the assay with HCC-2998 colon, 111%; in the assay on KM12 colon, 110%.
Consider `O=S(=O)(/N=c1/n(-c2ccccc2)nc2n1CCN2C1=NCCN1)c1ccc(-c2ccccc2)cc1`, for which the growth in the assay on RPMI-8226 leukemia is 96.8%; in the assay with OVCAR-5 ovarian it was 96.6%; in the assay on SK-OV-3 ovarian it was 100%; with IGROV1 ovarian, 95.4%; in the assay with OVCAR-3 ovarian, 101%; in the assay with HS 578T breast, 93.4%. For the same molecule, the growth in the assay with NCI/ADR-RES ovarian was 104%; in the assay on T-47D breast, 94%; with BT-549 breast it was 97.9%; with MDA-MB-435 melanoma it was 94.4%; in the assay with SW-620 colon, 98.3%; in the assay with MCF7 breast, 97.8%. Further, the growth was 95.6% in the assay with HCT-116 colon, 101% in the assay with HCC-2998 colon and 103% in the assay on KM12 colon.
As for `CSc1nc(N)c(N=Nc2ccc(S(=O)(=O)Nc3nnc(C)s3)cc2)c(=O)[nH]1`, the growth was 132% in the assay on RPMI-8226 leukemia; 103% in the assay with OVCAR-8 ovarian; 113% in the assay on OVCAR-5 ovarian; 96.9% with SK-OV-3 ovarian; 126% in the assay with IGROV1 ovarian; 106% in the assay on OVCAR-3 ovarian. Further, the growth in the assay on HS 578T breast was 89.4%; in the assay on NCI/ADR-RES ovarian it was 113%; in the assay with T-47D breast, 112%; in the assay on MDA-MB-435 melanoma, 128%; with SW-620 colon, 93.4%; in the assay with MCF7 breast, 100%. Further, the growth in the assay with HCT-116 colon was 109%; with HCC-2998 colon, 117%; in the assay on KM12 colon, 98.6%.
For `CC[C@]12C=CCN3CC[C@@]4(c5ccc(OC)cc5N(C)[C@H]4[C@@](O)(C(=O)OC)[C@@H]1OC(=O)CCC(=O)N[C@H](Cc1c[nH]c4ccccc14)C(=O)OC)[C@@H]32`, the growth is 0.282% [100 µM] (active) in the assay with OVCAR-8 ovarian; -58.1% [100 µM] (active) with OVCAR-5 ovarian; -18.1% [100 µM] (active) in the assay on SK-OV-3 ovarian; -38.7% [100 µM] (active) in the assay with IGROV1 ovarian; -43.8% [100 µM] (active) with HS 578T breast; -30.7% [100 µM] (active) in the assay with NCI/ADR-RES ovarian. Besides, the growth with T-47D breast was -29.3% [100 µM] (active); with BT-549 breast it was -16.5% [100 µM] (active); in the assay with MDA-MB-435 melanoma, -60.6% [100 µM] (active); in the assay on SW-620 colon it was -50.6% [100 µM] (active); with MCF7 breast it was -43.3% [100 µM] (active); in the assay with HCT-116 colon it was 3.55% [100 µM] (active). The growth in the assay with HCC-2998 colon is -43.3% [100 µM] (active); with KM12 colon, -35.1% [100 µM] (active).
Turning to `C=C(C)[C@@H]1CC[C@]2(c3ncc(C)o3)CC[C@]3(C)[C@H](CC[C@@H]4[C@@](C)(CCC#N)[C@H](C(=C)C)CC[C@]43C)[C@@H]12`, the growth is -41% [100 µM] (active) in the assay with RPMI-8226 leukemia; -78.1% [100 µM] (active) in the assay on OVCAR-8 ovarian; -97.2% [100 µM] (active) in the assay on OVCAR-5 ovarian; -88.4% [100 µM] (active) with SK-OV-3 ovarian; -87.6% [100 µM] (active) with IGROV1 ovarian; -80.4% [100 µM] (active) in the assay on OVCAR-3 ovarian. Besides, the growth in the assay with HS 578T breast was -28% [100 µM] (active); in the assay on NCI/ADR-RES ovarian, -82.9% [100 µM] (active); in the assay on T-47D breast, -73.4% [100 µM] (active); in the assay with BT-549 breast it was -76% [100 µM] (active); with MDA-MB-435 melanoma, -84.6% [100 µM] (active); in the assay on SW-620 colon, -70% [100 µM] (active). Also, the growth with MCF7 breast is -73.3% [100 µM] (active); in the assay on HCT-116 colon, -81.8% [100 µM] (active); in the assay on HCC-2998 colon, -80.9% [100 µM] (active).
On to `CCCOc1ccc(-c2nc(-c3ccc(N)cc3)cs2)cc1`, for which the growth was 96.6% in the assay on RPMI-8226 leukemia; 87% with OVCAR-8 ovarian; 108% with OVCAR-5 ovarian; 100% in the assay on OVCAR-4 ovarian; 105% with SK-OV-3 ovarian; 94.8% with IGROV1 ovarian. For the same molecule, the growth in the assay with HS 578T breast was 130%; with NCI/ADR-RES ovarian it was 97.9%; with T-47D breast it was 84.9%; in the assay on MDA-MB-435 melanoma, 107%; in the assay with SW-620 colon, 113%; with MCF7 breast it was 86%. The growth with HCT-116 colon is 95.5%; with HCC-2998 colon it was 114%; with KM12 colon, 115%.
